CCHF vOTU inh – CCHFV vOTU protease inhibitors, primary screen, biochemical, Pep-AMC substrate, fluorescence; inhibition, % at 11.5 µM; actives 0.55% (n = 370,000); AID 651958, 2012; in the data active = inhibition above about 30%
Mtb hypoxia inh – PubChem AID 1159583 | M. tuberculosis hypoxia-regulated fluorescent reporter, fluorescence | fluorescence inhibition, % (test concentration not listed) | actives 0.1% (n = 300,000); in the data active = fluorescence inhibition mostly above about 23%, no sharp cut-off; inactive = mostly below about 17%
RecA splice inh – Mtb RecA intein splicing inhibitors, primary screen, biochemical, fluorescence, HTS. cell-free RecA intein splicing. inhibition, % (test concentration not listed). actives 0.75% (n = 290,000); in the data active = inhibition above about 30%
Target sequence (P9WHJ3 whole entry, looked up, canonical isoform): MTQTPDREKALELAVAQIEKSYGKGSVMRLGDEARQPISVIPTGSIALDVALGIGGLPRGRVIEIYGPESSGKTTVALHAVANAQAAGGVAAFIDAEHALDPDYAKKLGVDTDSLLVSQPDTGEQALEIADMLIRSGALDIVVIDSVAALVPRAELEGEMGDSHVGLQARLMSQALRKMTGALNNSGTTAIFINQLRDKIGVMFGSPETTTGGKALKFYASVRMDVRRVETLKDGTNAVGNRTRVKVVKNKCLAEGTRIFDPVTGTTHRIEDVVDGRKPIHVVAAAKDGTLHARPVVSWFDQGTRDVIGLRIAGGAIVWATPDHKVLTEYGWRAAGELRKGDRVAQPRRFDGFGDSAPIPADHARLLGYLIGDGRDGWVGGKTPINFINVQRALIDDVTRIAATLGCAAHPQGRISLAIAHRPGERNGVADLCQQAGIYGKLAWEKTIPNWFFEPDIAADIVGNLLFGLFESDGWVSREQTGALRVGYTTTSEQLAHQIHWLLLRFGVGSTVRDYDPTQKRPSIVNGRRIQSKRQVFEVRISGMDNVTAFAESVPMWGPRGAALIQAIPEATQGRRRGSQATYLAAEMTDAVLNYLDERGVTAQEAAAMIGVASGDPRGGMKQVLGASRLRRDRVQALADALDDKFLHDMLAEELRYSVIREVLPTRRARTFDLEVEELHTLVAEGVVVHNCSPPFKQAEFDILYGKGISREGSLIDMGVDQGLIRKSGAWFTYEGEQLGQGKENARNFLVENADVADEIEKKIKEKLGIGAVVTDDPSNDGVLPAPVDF
Sa RN4220 lethal – growth inhibition of S. aureus RN4220, primary screen, OD600. AID 1259311, 2017. inhibition, % (test concentration not listed). actives 0.33% (n = 330,000). 16 h; in the data active = inhibition above about 85%
BJeLR viability – MLPCN primary cell-based screen for lethality selective to Ras in HRASV12 cells; BJeLR (HRASV12) viability, CellTiter-Glo ATP luminescence, 48 h; inhibition, % (concentration not given with the values); actives 0.17% (n = 300,000); AID 1554, 2009; in the data active = inhibition above about 50%
ugtP null kill – growth inhibition of ugtP-null S. aureus, primary screen, RN4220 ugtP deletion, OD600 | AID 1259309, 2017 | growth inhibition, % (no concentration beside the values) | actives 0.54% (n = 330,000) | 16 h; in the data active = growth inhibition above about 68%
Large screens that a line does not name were inactive. Most compounds without a hit are left out; they make up all but 1.6% or so of the library.

CCOC(=O)CS(=O)(=O)c1ccccc1	none
Cc1nn(-c2cc(C)c3ccccc3n2)c2c1C1C(C2)C1(C)C (configuration not stated)	ugtP null kill 82.7
CC1CN(C(C)CO)C(=O)c2cc(NC(=O)Nc3ccc(F)cc3)ccc2OC1CN(C)Cc1ccccc1 (configuration not stated)	none (no result: CCHF vOTU inh, RecA splice inh, BJeLR viability)
COc1ccc2ccc3c(c2c1)N=CC1(O3)N(C)c2ccccc2C1(C)C (configuration not stated)	RecA splice inh 75.6 (no result: CCHF vOTU inh)
O=C(NC1CC1)C1=CC(c2ccc(C(F)(F)F)cc2)CC(OCc2ccc(CO)cc2)O1 (configuration not stated)	none (no result: CCHF vOTU inh, RecA splice inh, BJeLR viability)
O=c1cc(-c2ccc(O)cc2)oc2c(C3OC(CO)C(O)C(O)C3O)c(O)cc(O)c12 (configuration not stated)	none (no result: CCHF vOTU inh, RecA splice inh, BJeLR viability)
COC(=O)C1=C(c2cc3ccccc3s2)CC2CCC1N2C (configuration not stated)	none (no result: CCHF vOTU inh, RecA splice inh, BJeLR viability)
CC(=O)c1cccc(NC(=O)N2CCc3ccccc3C2)c1	none
Cc1onc(C(=O)N2CCN(C(c3ccccc3)c3ccccc3)CC2)c1[N+](=O)[O-]	BJeLR viability 74.7 (no result: Mtb hypoxia inh)
COc1cc([N+](=O)[O-])cc(C=NNC(=O)C(C)Nc2ccccc2C)c1O (configuration not stated)	none (no result: CCHF vOTU inh, RecA splice inh, BJeLR viability)
CC1=NNC(=O)C1Cc1ccc(F)cc1 (configuration not stated)	RecA splice inh 96.6
O=[N+]([O-])c1ccc(O)c(-c2nc(-c3ccccc3)c(-c3cccs3)[nH]2)c1	Sa RN4220 lethal 87.5, ugtP null kill 84.9
COc1ccc(-c2[nH]n(-c3ccc([N+](=O)[O-])cc3)c(=O)c2C=NCc2ccc(F)cc2)cc1	none
O=C(C1=CC(C2CC2)CC(OCCCCO)O1)N1CCN(Cc2ccccc2)CC1 (configuration not stated)	none (no result: CCHF vOTU inh, RecA splice inh, BJeLR viability)
Cc1cccc(N2CCN(C(=S)Nc3ccc4nc(N5CCN(C)CC5)cc(C)c4c3)CC2)c1C	BJeLR viability 70.6
O=C(CCCCCN1C(=O)c2ccccc2C1=O)Nc1ccccc1	none
CCC(C)C(CN)NCC1(c2ccccc2)CC1 (configuration not stated)	none (no result: CCHF vOTU inh, RecA splice inh, BJeLR viability)
O=C(NC(Cc1ccccc1)C(=O)O)C(=Cc1ccccc1)NC(=O)c1cccc(Br)c1 (configuration not stated)	none (no result: CCHF vOTU inh, RecA splice inh, BJeLR viability)
C=CCC(CC(=O)NC(CO)Cc1ccccc1)C(=O)NC(COC(=O)C(CC=C)CC(=O)OC(C)(C)C)Cc1ccccc1 (configuration not stated)	none (no result: CCHF vOTU inh, RecA splice inh, BJeLR viability)
Oc1ccc2ccccc2c1C=Nc1cc(C(F)(F)F)ccc1N1CCCC1	ugtP null kill 94.6
CC(C)CCn1c(=O)c2ccccc2n2c(CCl)nnc12	Mtb hypoxia inh 36.1 (no result: RecA splice inh)
O=C(O)CCS(=O)(=O)c1nc(-c2cccs2)cc(C(F)(F)F)n1	none
CN1CC2C3C(=O)N(Cc4ccccc4)C(=O)C3[C@](C)(C1=O)N2C(=O)c1ccc(Cl)cc1 (some centres not stated)	none (no result: CCHF vOTU inh, RecA splice inh, BJeLR viability)
CC1(C)C2CCC1(C)C(OCC[N+](C)(C)CC(=O)OC1CCCCC1)C2 (configuration not stated)	ugtP null kill 99.9 (not shown: Mtb hypoxia inh)
Brc1ccc(-c2ccc(C=NNc3nc4ccccc4[nH]3)o2)cc1	Sa RN4220 lethal 86 (no result: CCHF vOTU inh, RecA splice inh, BJeLR viability)
COc1ccc(CCc2cc(OC)c(OC)c(OC)c2)cc1	none (no result: Mtb hypoxia inh, RecA splice inh, Sa RN4220 lethal, BJeLR viability, ugtP null kill)
C#CCNC(=O)C1=CC(c2ccc(C(F)(F)F)cc2)CC(OCCCCO)O1 (configuration not stated)	none (no result: CCHF vOTU inh, RecA splice inh, BJeLR viability)
CCOC(=O)/C(=C\c1cccnc1)C(=O)c1cc(C(C)=O)c(Nc2ccccc2)s1	BJeLR viability 52.5 (no result: CCHF vOTU inh)
O=C(O)[C@@H](c1ccccc1)N1Cc2ccccc2C1=O	RecA splice inh 32
CCCCCCCOC(=O)c1ccc(OC(=O)c2cccnc2)cc1	RecA splice inh 63.8
CCCCCC(=O)Nc1cccc(C2=NOC3(C2)CC(C(N)=O)N(C(=O)c2ccc(Cl)cc2)C3)c1 (configuration not stated)	none (no result: CCHF vOTU inh, RecA splice inh, BJeLR viability)
COc1cc(O)c(CC=C(C)C)c(O)c1C(=O)CCc1ccc(O)cc1	ugtP null kill 91.6 (no result: Mtb hypoxia inh)
O=C(CNC(=O)c1ccccc1F)NN=Cc1cc(Br)ccc1OCc1ccccc1	none (no result: CCHF vOTU inh, RecA splice inh, BJeLR viability)
Cc1ccccc1NC(=S)NC(=O)CCc1ccccc1	ugtP null kill 85.5
CCCCC1CC1C(NC(=O)c1ccco1)c1ccc(C(=O)OC)cc1 (configuration not stated)	none (no result: CCHF vOTU inh, RecA splice inh, BJeLR viability)
COC(=O)c1ccc2c(c1)C(C)(C)C(/C=C/c1ccc(OC)c(OC)c1OC)=[N+]2C	BJeLR viability 52.0 (no result: Mtb hypoxia inh, Sa RN4220 lethal, ugtP null kill)
COc1cc(NS(=O)(=O)c2ccc(NC=CC(=O)c3ccc(OC)c(OC)c3)cc2)nc(OC)n1	none (no result: CCHF vOTU inh, RecA splice inh, BJeLR viability)
COc1cc(Cc2cc(N)nc(N)n2)cc(OC)c1OC	Sa RN4220 lethal 98.1, ugtP null kill 99.5
COCCN1C(=O)NC(c2ccco2)C(C(C)=O)=C1C (configuration not stated)	none (no result: CCHF vOTU inh, RecA splice inh, BJeLR viability)
CN(C)c1ccc(C=Cc2cc[n+](C)c3ccccc23)cc1	Sa RN4220 lethal 94.7, ugtP null kill 92.6 (no result: CCHF vOTU inh, RecA splice inh, BJeLR viability)
Cc1nn(-c2ccc(N3CCOCC3)nn2)c(C)c1CCC(=O)N1CCN(C)CC1	Mtb hypoxia inh 75
CCCCCC(=O)NC(=S)Nc1ccc(N2CCOCC2)cc1	ugtP null kill 91.1 (not shown: Mtb hypoxia inh)
COc1ccc(N=Nc2c(C)[nH]c3ccccc23)cc1	ugtP null kill 81.7
CCCC(=O)NC(=S)Nc1ccc(N2CCN(C(=O)c3cccs3)CC2)cc1	ugtP null kill active (not shown: Mtb hypoxia inh)
C=CC1c2cc(C)ccc2N(S(=O)(=O)c2ccc(C)cc2)C(c2ccccc2C(F)(F)F)C1(C#N)C#N (configuration not stated)	none (no result: CCHF vOTU inh, RecA splice inh, BJeLR viability)
COc1cc(C2NC(=O)C(C#N)=C(Nc3cccc(C)c3)S2)ccc1O (configuration not stated)	RecA splice inh 87.0
CON(C)C(=O)C=CCCCCNC(=O)OC(C)(C)C	none (no result: CCHF vOTU inh, RecA splice inh, BJeLR viability)
N#Cc1ccc(C23CC4(C2)C(CN(Cc2ccc(-c5ccccc5)cc2)C4c2ccccc2)C3c2ccc(Cl)nc2)cc1 (configuration not stated)	none (no result: CCHF vOTU inh, RecA splice inh, BJeLR viability)
COc1ccc(C2CC(=O)C=C(c3ccc(Oc4ccccc4)cc3)C2)cc1OC (configuration not stated)	none (no result: CCHF vOTU inh, RecA splice inh, BJeLR viability)
CCC(C)C(C(=O)NCCCCCCCCCCC(=O)N1CCNCC1)n1cc(CCCCCN)nn1 (configuration not stated)	none (no result: CCHF vOTU inh, RecA splice inh, BJeLR viability)
COc1ccc(-c2nc3c(n2O)CCCC3=NO)cc1	none (no result: CCHF vOTU inh, RecA splice inh, BJeLR viability)
